According to PubChem BioAssay AID1851 (National Center for Advancing Translational Sciences (NCATS), 2009):
Hit rate of the full screen: of about 16,000 compounds, about 5,800 (36%) were called active. About 23% were inconclusive and are not listed. The list shows a part of the results. Values without a mark were called inactive. Calls follow the shape of the dose curve; as a rule, active = well fitted curve in the direction sought with a large enough effect; inconclusive = small, poorly fitted or top-dose-only effect, or effect the other way; inactive = no such curve, though single readings can be large or run the other way.
% is scaled to controls: 0 for no effect and ±100 for the full control effect.

Each compound was assayed against Cytochrome P450 2C19 (Homo sapiens) (UniProt P33261) (assay: Cytochrome panel assay with activity outcomes). Conditions: recombinant CYP, pro-luciferin dealkylation, luminescence, p450-cyp2c19; series mostly up to 57.1 µM.
Chain of Cytochrome P450 2C19 (Homo sapiens) (P33261 whole entry, looked up): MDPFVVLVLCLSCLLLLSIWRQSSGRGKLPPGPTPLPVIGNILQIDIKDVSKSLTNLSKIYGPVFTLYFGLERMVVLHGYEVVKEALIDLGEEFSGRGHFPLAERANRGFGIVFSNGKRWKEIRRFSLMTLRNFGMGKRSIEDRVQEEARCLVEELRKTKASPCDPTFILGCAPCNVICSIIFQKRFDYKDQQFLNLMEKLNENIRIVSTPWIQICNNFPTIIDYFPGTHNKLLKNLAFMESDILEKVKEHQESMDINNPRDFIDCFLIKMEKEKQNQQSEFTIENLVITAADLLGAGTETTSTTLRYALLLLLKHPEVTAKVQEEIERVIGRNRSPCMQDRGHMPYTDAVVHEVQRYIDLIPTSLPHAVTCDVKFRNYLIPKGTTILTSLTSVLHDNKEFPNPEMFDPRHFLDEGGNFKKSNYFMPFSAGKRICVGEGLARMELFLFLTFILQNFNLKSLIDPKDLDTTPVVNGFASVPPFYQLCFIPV
`O=S(=O)(C[C@H](O)C(Cl)(Cl)Cl)NNc1ccccc1` showed an activity, negative = inhibition of -25.2% [at 11.4 µM].
For `COc1ccc(O[C@H]2C=C[C@@H](c3ccccc3)O[C@H]2CO/N=C(/C)CCC(=O)OC[C@@H]2O[C@H](c3ccccc3)C=C[C@@H]2Oc2ccc(OC)cc2)cc1`, the AC50 was 0.1 µM (active).
`O=C(O)[C@@H]1[C@@H](C(=O)NCc2cccnc2)[C@@H]2C=C[C@@H]1O2` gave an activity, negative = inhibition of 6.83% [at 11.4 µM].
Compound `COc1ccc2c3c(ccc2c1)N[C@H](C(=O)O)CC3` has an activity, negative = inhibition of 3.64% [at 11.4 µM].
With `N#Cc1cccc(-c2nc3cnc(N4CCOCC4)nc3n(C[C@H]3CCCO3)c2=O)c1` the AC50 was “inactive”.
For `C[N+](C)(C)CCCSc1nc2ccccc2[nH]1`, the activity, negative = inhibition was 32.5% [at 11.4 µM].
In the case of `C/C(CCN1CCc2nc(-c3ccccc3)c(-c3ccccc3)cc2C1)=N\O[C@@H](C)c1cn([C@@H]2COC[C@@H]2O)nn1`, the activity, negative = inhibition is reported as 3.9% [at 11.4 µM].
For `COc1ccc(O[C@H]2C=C[C@@H](c3ccccc3)O[C@H]2COC(=O)CC/C(C)=N\OC[C@@H](O)[C@H]2O[C@H]3OC(C)(C)O[C@H]3[C@@H]2O)cc1`, the AC50 was 0.00501 µM (active).
`C[C@@H]1/C=C\CC(=O)OC[C@H]2O[C@@H](C=C[C@@H]2O)[C@H](C)/C=C\CC(=O)OC[C@H]2O[C@H]1C=C[C@@H]2O` showed an activity, negative = inhibition of -20.1% [at 11.4 µM].
`CC(C)NCCOCCSc1ccc(Cl)cc1` was tested, and the AC50 was 15.8 µM (active).
`CCCCCCCCCCCCCCCC(=O)NC(C)C` was tested, and the AC50 was “inactive”.
For `COc1ccc(O[C@H]2C=C[C@@H](c3ccccc3)O[C@H]2CO/N=C\C[C@@H]2C=C[C@H](OC(C)=O)[C@H](COC(C)=O)O2)cc1`, the AC50 was 0.794 µM (active).
`CCC(C)NC(=O)C1CCCN(C(=O)NC2CCCCC2)C1` (configuration not stated) was tested, and the AC50 was 14.1 µM (active).
`COc1cc(N)c(Cl)cc1C(=O)CCC1CCN(CCNS(C)(=O)=O)CC1` was tested, and the AC50 was 10 µM (active).
With `Nc1ccc(O)c(C(=O)O)c1` the AC50 was 5.01 µM (active).
With `CCN(CC)c1ccc(NC(=O)c2cnn(CC)c2)cc1` the AC50 was 28.2 µM (active).
For `COc1ccc(O[C@H]2C=C[C@@H](c3ccccc3)O[C@H]2CO/N=C2/[C@H]3O[C@@H]3[C@@H](O)[C@H]3[C@H]2CCn2c(=O)n(-c4ccccc4)c(=O)n23)cc1`, the AC50 was 2.51 µM (active).
For `CN(C)CCOC(=O)[C@@H](c1ccccc1)C1(O)CCCC1`, the AC50 was “inactive”.
With `COc1ccc(O[C@H]2C=C[C@@H](c3ccccc3)O[C@H]2COC(=O)CC/C(C)=N/OCC[C@@H]2C=C[C@H](OC(C)=O)[C@H](COC(C)=O)O2)cc1` the AC50 was 0.398 µM (active).
`CC(C)Cn1c(SCc2nc3ccccc3c(=O)[nH]2)nc2ccccc2c1=O` was tested, and the AC50 was 2.51 µM (active).
With `Cn1c(=O)c2cc(S(=O)(=O)NCCC(=O)Nc3ccc(Cl)cc3)ccc2n(C)c1=O` the AC50 was “inactive”.
`CCc1cc2c(nc1CC)CCN(CC/C(C)=N/O[C@@H](C)c1cn([C@@H]3COC[C@@H]3O)nn1)C2` was tested, and the activity, negative = inhibition was 14.6% [at 11.4 µM].
For `O=c1[nH]ccc2c(O)cccc12`, the AC50 was “inactive”.
With `O=C(Nc1ccc2ncccc2c1)Nc1ccc2ncccc2c1` the activity, negative = inhibition was 14.5% [at 11.4 µM].
With `CN1CCN2c3ncccc3Cc3ccccc3C2C1` (configuration not stated) the AC50 was 0.0501 µM (active).
`N[C@@H](Cc1cccc([N+](=O)[O-])c1)C(=O)O` gave an activity, negative = inhibition of -6.46% [at 11.4 µM].
Work on `CC(=O)[C@H]([C@@H](c1ccccc1)N1CCOCC1)N1CCOCC1` yielded an activity, negative = inhibition of 7.37% [at 11.4 µM].
In the case of `COc1ccc(O[C@H]2C=C[C@@H](c3ccccc3)O[C@H]2COC(=O)CC/C(C)=N\O[C@@H](C)c2cc(-c3c(C)cc(C)cc3C)no2)cc1`, the AC50 is reported as 0.1 µM (active).
`COc1ccc(O[C@H]2C=C[C@@H](c3ccccc3)O[C@H]2COC(=O)CC/C(C)=N/O[C@@H]2O[C@H](COC(C)=O)[C@H](OC(C)=O)[C@H](OC(C)=O)[C@H]2OC(C)=O)cc1` was tested, and the AC50 was 1.58 µM (active).
`CCOC(=O)N/N=C1/C[C@@H](O)[C@@H](O)[C@@H]2[C@@H]3C(=O)N(Cc4ccc5c(c4)OCO5)C(=O)[C@H]3CC[C@@H]12` gave an activity, negative = inhibition of 4.88% [at 11.4 µM].
`N=C(N)SCCSC(=N)N` was tested, and the activity, negative = inhibition was 2.37% [at 11.4 µM].
`CO[C@H]1COC(=O)CCC[C@@H](C)[C@H](OC)COC(=O)[C@H]2CCCN2C(=O)C/C=C\[C@@H]1C` showed an activity, negative = inhibition of -20.1% [at 11.4 µM].
`COc1ccc2[nH]cc(CCNc3ccnc(-c4ccc5c(c4)OCO5)n3)c2c1` was tested, and the AC50 was 0.631 µM (active).
Work on `Cn1c(=S)c2[nH]c(SCCN3CCCC3)nc2n(C)c1=O` yielded an activity, negative = inhibition of 57% [at 11.4 µM].
`CCOc1ccc2nc3cc(N=Nc4ccc(N)nc4N)ccc3c(N)c2c1` gave an activity, negative = inhibition of -6.5% [at 11.4 µM].
For `Cc1cc(O)c(C(C)C)cc1NC(=O)Nc1cccc2ccccc12`, the AC50 was 0.0501 µM (active).
Compound `S=C(S)NCCCn1ccnc1` has an activity, negative = inhibition of -30% [at 11.4 µM].
In the case of `COc1ccc(O[C@H]2C=C[C@@H](c3ccccc3)O[C@H]2COC(=O)N2CCCCC2)cc1`, the AC50 is reported as 0.501 µM (active).
With `CCOC(=O)c1[nH]c(COC(=O)CCOc2ccccc2OC)c(C(=O)OCC)c1C` the AC50 was 4.47 µM (active).
With `CC(C)[C@H](CO)Nc1nc(Nc2ccc(C(=O)O)c(Cl)c2)c2ncn(C(C)C)c2n1` the AC50 was “inactive”.
With `CC(C)[C@](N)(C(=O)O)c1ccccc1` the activity, negative = inhibition was 11.6% [at 11.4 µM].
For `COc1cccc(-c2cncnc2NCCc2cnc[nH]2)c1`, the AC50 was 0.01 µM (active).
